HCV inhibitor: qHTS Assay for Inhibitors of Hepatitis C Virus (HCV) | 340,000 compounds, 3.4% hits | Potency, µM (doses to about 41.8 µM), inactives show top-dose activity change, negative = inhibition, actives largely listed as inhibitors | Huh7.5.1 HCVcc-Cre infection, luciferase reporter, 44 h; note: potency is the fitted concentration of half-maximal effect
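Cells seeded at 1,000/well and cultured 4 h, then compounds added followed by HCVcc-Cre virus (~0.5 moi). After 44 h further culture, luciferase substrate was added, plates held 15 min at room temperature, and luminescence read for 15 sec.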
FMDV antiviral: High Throughput Screening for Foot and Mouth Disease Virus Antivirals | FMDV antiviral cell-based qHTS | Potency, µM (titrated, usually from 57.9 µM), without a hit: at the top dose activity change, negative = inhibition, hits mostly inhibitors | 410,000 compounds, 1.2% hits | AID 1159524, 2015; calls by dose curve; tested in HEK293T cells; note: read-out not given here; potency is the fitted concentration of half-maximal effect; nearly all actives have a fitted effect of over 45% in size
FBPA Giardia inh: qHTS Assay for Inhibitors of Fructose-1,6-bisphosphate Aldolase from Giardia Lamblia; 290,000 compounds, 0.71% hits; A8B2U2; AID 2451, 2010; purified Giardia FBPA; Potency, µM (doses to about 59.6 µM), without a hit: at the highest dose activity, negative = inhibition, actives largely listed as inhibitors; note: potency is the fitted concentration of half-maximal effect; nearly all actives have a fitted effect of over 55% in size
Target sequence (A8B2U2 whole entry, looked up): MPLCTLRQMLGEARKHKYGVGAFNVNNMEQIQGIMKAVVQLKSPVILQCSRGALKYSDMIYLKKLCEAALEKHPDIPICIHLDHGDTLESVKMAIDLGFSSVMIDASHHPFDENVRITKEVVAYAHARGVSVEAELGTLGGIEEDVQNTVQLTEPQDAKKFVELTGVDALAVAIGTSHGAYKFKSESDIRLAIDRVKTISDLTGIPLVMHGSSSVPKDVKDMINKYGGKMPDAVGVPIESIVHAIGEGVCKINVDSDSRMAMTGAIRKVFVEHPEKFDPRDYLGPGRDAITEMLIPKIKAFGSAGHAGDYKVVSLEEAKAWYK
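Giardia FBPA (40 nM reagent) was preincubated 10 min at RT with compound (up to 57.5 uM final), then substrate plus GAPDH/TPI/NAD/arsenate coupling system with diaphorase/resazurin was added; resorufin fluorescence (525/598 nm) was read after 20 min.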
Lassa entry inh: qHTS for Inhibitors of binding or entry into cells for Lassa Virus | Lassa virus pseudotype entry inhibition, cell reporter | Potency, µM (highest dose often 37.9 µM), without a hit: at the highest dose activity change, negative = inhibition, actives largely listed as inhibitors | 300,000 compounds, 1.2% hits | AID 540256, 2011; calls by dose curve; tested in HEK293 cells; note: potency is the fitted concentration of half-maximal effect; nearly all actives have a fitted effect of over 50% in size
HCMV inh: qHTS Assay for inhibitors of the human cytomegalovirus (HCMV); AID 1259415, 2018; 410,000 compounds, 4.5% hits; HFF cells, HCMV-luciferase reporter, 72 h; hits give low values; activity change, negative = inhibition, % at 57.5 µM; in the data active = activity change below about -60%; inconclusive = no clear call, values can overlap the other calls; inactive = above about -39%
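After 16 h attachment at 37C, HFF cells received test compound and HCMV-luciferase (1 PFU/cell); reporter luminescence read 72 h later, data normalized against buffer-only and known inhibitor Salinomycin.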
MARV entry inh: qHTS for inhibitors of binding or entry into cells for Marburg Virus; Marburg virus pseudotyped entry inhibition, cell reporter; Potency, µM (highest dose often 37.8 µM), for the others: at the top dose activity change, negative = inhibition, most hits filed as inhibitors; 300,000 compounds, 1.8% hits; calls by dose curve; tested in HEK293 cells; note: potency is the fitted concentration of half-maximal effect
* marks the source's active call; other numbers are inactive results; ? = inconclusive; nt = no result given; ! = not active in a repeat; [ ] = remark or other dose. This is a sample that favours compounds with a hit; in the whole collection about 8.3% have one here. Unless noted, calls come from the whole dose curve; as a rule, active = well fitted curve in the direction sought with a large enough effect; inconclusive = small, poorly fitted or top-dose-only effect, or another doubt; inactive = no such curve, though single readings can be large; an effect the other way counts as inactive or inconclusive. % is set by controls: 0 for no effect and ±100 for the full control effect.

SMILES	HCV inhibitor	FMDV antiviral	FBPA Giardia inh	Lassa entry inh	HCMV inh	MARV entry inh
Cc1nc2cnc(N3CCN(C)CC3)nc2n(Cc2ccc(F)cc2)c1=O	nt	4%	5%	nt	nt	nt
Cc1nn2c(=O)cc(COC(=O)c3cccc(NC(=O)c4ccc(F)cc4)c3)nc2s1	nt	?	nt	?	-25	nt
O=C(Nc1nc2cc3c(cc2s1)OCO3)C1CCCCC1	?	0%	nt	nt	76	nt
CN(C)c1ccc(/C=c2\sc3n(c2=O)CCCN=3)cc1	?	-23%	0%	2µM*	-36	?
CCC(=O)Nc1nc(-c2ccc3c(c2)CC(C)N3S(C)(=O)=O)cs1 (centres undefined)	?	-17%	-12%	-30%[46.1 µM]	-22	?
O=C1Nc2ccccc2C(=O)N2[C@H](c3ccccc3)[C@@H]3C(=O)N(Cc4ccccc4)C(=O)[C@@H]3[C@H]12	-18%	-20%	3%	nt	-27	nt
O=[N+]([O-])c1ccc(NN=Cc2cccc3ccccc23)nc1	-28%	16%	nt	-6%[46.1 µM]	?	?
O=c1[nH]cnc2c1ccn2C1OC(CO)C(O)C1O (centres undefined)	1.1µM*	-14%	nt	nt	-69*	nt
Cc1ccc(N=Cc2cc(Cc3ccccc3Cl)cc([N+](=O)[O-])c2O)c(O)c1	20%	3%	?	7%	nt	-2%
CCc1ccc(NC(=O)CCn2c(=O)c3cccn3c3ccccc32)cc1	11µM*	-16%	nt	?	25	?
COc1cccc(/C=N/Nc2ccc(C(=O)O)cc2)c1O	21%	3.5µM*	-7%	nt	-95*	nt
Cc1ccccc1C(=O)NC(C)c1nnc2n1CCN(Cc1ccc(F)cc1)CC2 (centres undefined)	nt	-1%	nt	nt	nt	nt
O=C1C(c2ccncc2)=C(O)c2ccccc21	0%	0%	-4%	7.9µM*	67	7.1µM*
Cn1c(Nc2ccccc2)nc2cnc(Nc3cccc(Cl)c3)cc21	nt	nt	nt	nt	-7	nt
CN(CC(=O)NC1CCCc2ccccc21)S(=O)(=O)c1ccc2c(c1)c(=O)n(C)c(=O)n2C (centres undefined)	-9%	-7%	3%	nt	-9	nt
CCCNCC(O)COc1ccccc1C(=O)CCc1ccccc1 (centres undefined)	-17%[8.37 µM]	-2%	-6%	?	28	9.2µM*
CN1C(=O)CC2(C=CC(=O)C=C2OC(=O)c2ccccc2)c2ccccc21 (centres undefined)	nt	nt	0%	nt	nt	nt
CCCN(CCC)CC(O)Cn1cc(/C=C/C(=O)c2ccc(OCC)cc2)c2ccccc21 (centres undefined)	nt	0%	nt	?	-106*	?
COc1ccc(S(=O)(=O)N2CCN(Cc3ccccc3)CC2)c(C)c1	-10%	-25%	8%	nt	-21	nt
CC(=O)OC[C@H]1O[C@H](C#CC(C)(C)C)C=C[C@@H]1OC(C)=O	nt	nt	nt	nt	nt	16%[14.2 µM]
O=c1c(C=NCc2cccs2)c(O)n(C2CCCCC2)c(=O)n1C1CCCCC1	4%	-11%	-1%	-12%	15	?
CCOC(=O)C1CCN(c2c([N+](=O)[O-])c(C(Cl)Cl)nn2-c2ccccc2)CC1	-25%	nt	1%	9.2µM*	19	-13%
O=c1[nH]sc2cc(F)ccc12	?	-16%	?	-25%	-98*	?
O=C(NCC1Cc2cccc(-c3cnccn3)c2O1)c1ccc2c(c1)OCCO2 (centres undefined)	nt	47%	nt	nt	nt	nt
O=c1[nH]c(CSc2ccccn2)nc2c1oc1ccccc12	19%	-29%	-8%	5.6µM*	-23	?
SMILES	HCV inhibitor	FMDV antiviral	FBPA Giardia inh	Lassa entry inh	HCMV inh	MARV entry inh
CCCOc1cccc(C(=O)Nc2cc(-c3ccccc3)no2)c1	nt	28%	nt	22%[46.1 µM]	-4	?
COc1cc(C)ccc1OCCn1c(-c2ccc(Cl)cc2)nc2ccccc2c1=O	nt	-8%	nt	-13%[46.1 µM]	-10	-5%[46.1 µM]
O=[N+]([O-])c1cccc(-c2ccc(C(=S)N3CCN(c4ccc(F)cc4)CC3)o2)c1	?	-4%	14%	17%	-24	?
Cc1cc(C)cc(NC(=O)c2cc(CN3CCCC3)on2)c1	nt	42%	nt	17%[46.1 µM]	24	nt
Cn1c(=O)c2c(nc(NCc3ccco3)n2C/C=C/c2ccccc2)n(C)c1=O	2.5µM*	14µM*	-8%	10µM*	-96*	13µM*
CCc1ccc(NC(=O)CN2C(=O)C3(SCC(=O)N3c3ccc(F)c(F)c3)c3ccccc32)cc1 (centres undefined)	nt	0%	nt	?	?	nt
C[C@H](O)C#Cc1ccc2c(c1)O[C@@H](CN(C)Cc1ccc(-c3ccccc3)cc1)[C@H](C)CN([C@@H](C)CO)S2(=O)=O	nt	?	nt	nt	-82*	nt
O=[N+]([O-])c1cccnc1S(=O)(=O)c1ccccc1	?	22µM*	4%	?	-99*	?
Cc1nc(NCc2ccccn2)c2ccccc2n1	10µM*	?	-15%	-43%	-84*	?
CCOc1cc2c(cc1O)C(=NO)CC1C2CCC2(C)C(O)CCC12 (centres undefined)	?	0%	nt	?	-76*	?
COc1ccc(/C=C2/SC(=S)N(Cc3ccccc3)C2=O)cc1O	?	32%	-2%	nt	?	nt
Cc1ccccc1-n1c(SCc2csc(Nc3ccccc3)n2)nnc1-c1cccnc1	?	?	-1%	-18%	-14	?
COc1ccc(NC(=O)N2CCCC3(CCN(S(C)(=O)=O)CC3)C2)cc1	nt	7%	-10%	nt	nt	nt
c1ccc(-c2ccc(-c3nc(-c4ccccn4)no3)cc2)cc1	?	2.8µM*	-2%	?	-95*	?
CCOC(=O)c1[nH]c(C)c(C(=O)Nc2ccc3c(c2)OCCO3)c1C	?	0%	-17%	-3%	-74*	22%
CN1C(=O)/C(=C/c2cccc(Cl)c2)Sc2ccc(C(=O)NCc3cccnc3)cc21	10µM*	0%	2%	nt	-14	nt
COc1cc(SC)ccc1C(=O)N1CCN(c2ccccc2)CC1	-21%	-22%	3%	13µM*	-2	-23%[46.1 µM]
Cc1cc(C(F)(F)F)nc(SCC(=O)NC2CC3CCC2C3)n1 (centres undefined)	0%	-18%	9%	19%	-68*	2%
COc1ccc(CC(=O)N2CCc3cc(OC)c(OC)cc3C2COc2ccc(F)cc2)cc1 (centres undefined)	nt	-16%	nt	?	10	nt
COC(C(=O)Nc1ccc(S(=O)(=O)Nc2cccc3ccccc23)cc1)c1ccccc1 (centres undefined)	-2%	0%	1%	?	-88*	-20%
